DT40 TDP1 no CPT – qHTS for Inhibitors of human tyrosyl-DNA phosphodiesterase 1 (TDP1): qHTS in cells in absence of CPT | DT40 Tdp1-/- hTDP1 cells, no CPT, ATP luminescence, 48 h | Potency, µM (highest dose often 46.2 µM), without a hit: at the top dose activity change, negative = growth inhibition, usual class: inhibitors | 15% of 420,000 active | AID 686978, 2013; note: potency is the fitted concentration of half-maximal effect; nearly all actives have a fitted effect of over 55% in size
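A cellular qHTS used chicken DT40 cells lacking endogenous Tdp1 but carrying stably transfected human TDP1. Compounds were applied without camptothecin, and cell growth kinetics were judged by ATP-dependent luminescence after ≥48 hr.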
DT40 TDP1 CPT – DT40-hTDP1 cell growth loss with CPT; AID 686979; chicken DT40 Tdp1-/-;hTDP1 cells + 20 nM CPT, ATP luminescence, 48 h; 12% of 420,000 active; Potency, µM (series often up to 46.2 µM), without a hit: at the highest dose activity change, negative = growth inhibition, usual class: inhibitors; note: potency is the fitted concentration of half-maximal effect; nearly all actives have a fitted effect of over 55% in size
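Cell growth measured by CellTiter-Glo luminescence after a minimum 48 h, 37 C compound exposure with 20 nM CPT in Tdp1-knockout DT40 cells stably expressing hTDP1, seeded 400/well; qHTS titration format.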
ALOX12 inh – inhibitors of human 12S-lipoxygenase ALOX12; P18054; 1.1% of 580,000 active; purified 12hLO, xylenol orange hydroperoxide absorbance; Potency, µM (titrated, usually from 108 µM), without a hit: at the highest dose activity change, negative = inhibition, most hits filed as inhibitors; note: potency is the fitted concentration of half-maximal effect
Target sequence (P18054 whole entry, looked up): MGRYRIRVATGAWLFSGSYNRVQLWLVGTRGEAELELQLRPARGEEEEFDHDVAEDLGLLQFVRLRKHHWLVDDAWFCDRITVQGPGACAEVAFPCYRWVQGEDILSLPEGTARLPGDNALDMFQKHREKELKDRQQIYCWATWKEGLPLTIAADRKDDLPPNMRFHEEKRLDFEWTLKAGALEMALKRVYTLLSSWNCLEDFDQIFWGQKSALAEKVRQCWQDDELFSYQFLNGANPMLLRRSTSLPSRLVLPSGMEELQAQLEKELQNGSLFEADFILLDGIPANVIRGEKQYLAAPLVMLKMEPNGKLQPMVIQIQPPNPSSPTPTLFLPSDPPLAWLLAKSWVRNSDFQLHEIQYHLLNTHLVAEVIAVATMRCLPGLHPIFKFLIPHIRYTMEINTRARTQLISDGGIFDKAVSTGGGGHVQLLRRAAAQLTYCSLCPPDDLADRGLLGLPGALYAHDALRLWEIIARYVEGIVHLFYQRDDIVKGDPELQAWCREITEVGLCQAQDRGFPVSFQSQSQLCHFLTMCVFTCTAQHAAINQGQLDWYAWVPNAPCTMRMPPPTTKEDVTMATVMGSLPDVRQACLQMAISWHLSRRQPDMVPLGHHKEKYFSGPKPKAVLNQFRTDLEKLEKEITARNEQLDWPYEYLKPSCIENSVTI
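Purified human 12hLO at 150 nM in 25 mM Hepes, 0.01% Triton X-100, pH 7.0, preincubated 15 min at room temperature with compound. Reaction started with 40 uM arachidonic acid, 30 min at room temperature. Hydroperoxide measured by Fe-xylenol orange, 573/405 nm absorbance ratio.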
HT1080NT lethal – kills 2HG-producing HT-1080-NT fibrosarcoma cells | HT-1080-NT fibrosarcoma viability, CellTiter-Glo ATP luminescence, 48 h | Potency, µM (titrated, usually from 46.1 µM), without a hit: at the highest dose activity, negative = less viability, usual class: cytotoxic | 1.6% of 360,000 active;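 note: NT is the 2HG producing partner of a matched IDH1 knockdown line; potency is the fitted concentration of half-maximal effect; 0% = DMSO-treated cells and -100% = media-only wells without cells; nearly all actives have a fitted effect of over 55% in size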
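HT-1080-NT; 750 cells/well; 5% FBS RPMI; 48 h compound, 37 degrees C; CellTiter-Glo luminescence; curve fitting and curve-class assignment.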
IL1B secr inh – blocks inflammasome-driven IL-1 beta release | THP-1 LPS/ATP IL-1B secretion, AlphaLISA, 16 h; stronger effect = lower value | activity change, % at 57.5 µM | 4.7% of 360,000 active; in the data active = activity change below about -50%; inconclusive = mostly about -30% to -49%
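THP-1 cells pretreated 1 hr with compounds (up to 57.5 uM final), then stimulated with LPS (250 ng/mL final) plus ATP (1.25 mM final); secreted IL-1B measured by AlphaLISA after 16 hr, decreased signal indicating inhibition.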
HT1080 IDH1KD tx – HT-1080 IDH1 knockdown cell toxicity (counter line); 2% of 360,000 active; AID 686971; HT-1080 IDH1 knockdown viability, ATP luminescence, 48 h; Potency, µM (top dose mostly 46.1 µM), without a hit: top-dose activity, negative = toxicity, most hits filed as cytotoxic;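 note: potency is the fitted concentration of half-maximal effect; 0% = DMSO wells and -100% = cell-free medium wells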
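Assay cells: HT-1080 with IDH1 knockdown, 750 per well, RPMI/5% FBS. Exposure: 48 h at 37 °C following 2 h pre-incubation. Read: CellTiter-Glo luminescence; fitted concentration-response, curve class assigned.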
Numbers without * were called inactive; ? = inconclusive; / = no result given; ! = not active in a repeat; [ ] = another dose, or the depositor's remark. Only a selection was taken, and hits are over-represented in it overall. Unless noted, calls come from the whole dose curve; as a rule, active = well fitted curve in the direction sought with a large enough effect; inconclusive = small, poorly fitted or top-dose-only effect, or another doubt; inactive = no such curve, though single readings can be large; an effect the other way counts as inactive or inconclusive. Unless noted, % is set by controls: 0 for no effect and ±100 for the full control effect.

SMILES	DT40 TDP1 no CPT	DT40 TDP1 CPT	ALOX12 inh	HT1080NT lethal	IL1B secr inh	HT1080 IDH1KD tx
Cc1ccc(NS(=O)(=O)c2c(C)nc3sccn3c2=O)cc1	-27%	?	8%	0%	16	-8%
Cc1c(Cl)cccc1NC(=S)NNc1ncc(C(F)(F)F)cc1Cl	?	?	-15%	?	-69*	?
COC(CNC(=O)c1cccc2c1C(=O)N(Cc1cccnc1)C2)OC	-21%	4%	6%	0%	-19	8%
COc1cc(/C=C2/SC(=S)N(CC3CCCO3)C2=O)ccc1O (stereo not drawn)	?	-19%	-26%	-8%	-74*	1%
Cc1cc(C)c2c3c(sc2n1)C(c1cccc(F)c1)C(C#N)=C(N)O3 (stereo not drawn)	16µM*	?	?	12%	-79*	5%
CC(C)CC(COCc1ccc(Cl)cc1)N1CCN(C(=O)c2ccc(Cl)cc2Cl)CCC1=O (stereo not drawn)	?	23µM*	-15%	?	0	?
Cc1ccc(-n2ncc(C(=O)NC3CCCCC3)c2C2CCN(C(=O)OC(C)(C)C)CC2)cc1	23µM*	?	-3%	/	/	/
COc1ccc(C(=O)Nc2ccc3nc4c(c(Nc5ccccc5OC)c3c2)CCCC4)c(OC)c1	3.3µM*	3.7µM*	-18%	/	/	/
COc1ccc([C@H]2C[C@@H](n3cc(-c4ccc(F)cc4)nn3)[C@H](O)CN2C(=O)C2CCCCC2)cc1	8.2µM*	?	3%	-19%	-20	-12%
COc1ccc(-n2c(SCCC#N)nnc2-c2cc(Cl)ccc2OC)cc1Cl	16µM*	?	-21%	?	30	29µM*
COc1ccc(/C=N/NC(=O)c2ccc3c(c2)OCO3)cc1	-12%	-8%	-6%	-21%	-24	-1%
Fc1cccc(Nc2cc(-n3cccn3)ncn2)c1	10µM*	21µM*	-20%	-7%	13	-25%
Cc1nc(NC(=O)/C=C/c2ccccc2)sc1C(=O)Nc1ccc(Cl)cc1	?	?	-4%	?	-10	?
O=C1S/C(=C/c2ccccc2)C(=O)N1CC(O)Cn1c2ccccc2c2ccccc21 (stereo not drawn)	23µM*	23µM*	-15%	-9%	-14	0%
O=C(CSCc1cnn(-c2ccccc2)c1-n1cccc1)Nc1ccc(F)cc1F	18µM*	?	-5%	/	/	/
CC(=O)Nc1nonc1-c1nnc(SCC(=O)Nc2cccc(C)c2C)n1-c1ccccc1	26µM*	23µM*	-1%	/	/	/
COC(=O)/C(C#N)=C/c1c(N2CCN(c3cccc(Cl)c3)CC2)nc2c(C)cccn2c1=O	?	?	3%	0%	50	5%
Cc1cnc(C(=O)N2CCCCCCNC(=O)[C@@H]3C[C@@H](c4nc(-c5cccnc5)no4)C[C@@H]32)cn1	/	/	21%	/	/	/
O=C(Cn1c(NCCO)nc2ccccc21)Nc1cccc(S(=O)(=O)N2CCCC2)c1	10µM*	?	-11%	-8%	22	-1%
Cc1ccc(SC(C)C(=O)NC2CC2)cc1 (stereo not drawn)	24%	9%	0%	?	-1	13%
O=C(c1ccc(C(F)(F)F)cc1)N1CCC(c2nn(-c3ccc(F)cc3)c(=O)[nH]2)CC1	/	/	22µM*	/	/	/
CS(=O)(=O)N1CCc2cc(C(=O)Nc3ccc(C(F)(F)F)cc3)ccc21	8.2µM*	9.2µM*	-15%	/	/	/
COc1ccc(NS(=O)(=O)c2cc(NC(=O)c3cc(F)c(F)cc3Cl)ccc2N2CCOCC2)cc1	-23%	?	400%	-15%	-28	-25%
COc1ccccc1C1CCN(C(=O)c2ccccc2)CC1	?	-27%	8%	4%	-16	4%
Cc1cc(C)cc(NC(=S)/C(=C(\[O-])c2ccc(Cl)cc2Cl)[n+]2ccccc2)c1	-26%	?	57%	17%	16	0%
SMILES	DT40 TDP1 no CPT	DT40 TDP1 CPT	ALOX12 inh	HT1080NT lethal	IL1B secr inh	HT1080 IDH1KD tx
COc1ccc(Br)cc1CN(C)C(=O)c1ccccc1OCc1c(C)noc1C	16µM*	?	12%	7%	-65*	3%
COc1cccc(Oc2c(C)oc3cc(OC(=O)c4ccc5c(c4)OCO5)ccc3c2=O)c1	/	/	17%	/	/	/
COCCN1C(=O)[C@@H]2C[C@@H](CN2C(=O)Cc2ccccc2)Oc2ccccc21	/	/	-20%[176 µM]	/	/	/
CC(=O)N/C(=C\c1ccccc1)C(=O)NCC(=O)O	5%	3%	10%	-1%	18	7%
COC(=O)C1=C(C)N=C2SC=C(CC(=O)NCCc3cccs3)N2C1c1ccccc1Cl (stereo not drawn)	/	/	57%	/	/	/
CC(=O)Nc1ccc(S(=O)(=O)NCC(=O)OCC(=O)c2cc(C)n(-c3ccc4c(c3)OCO4)c2C)cc1	8.2µM*	-12%	-17%	0%	32	1%
O=C(O)c1ccc(C2NCC(c3ccccc3Cl)c3c2[nH]c2ccccc32)cc1 (stereo not drawn)	16%	4%	-11%	-23%	31	-19%
CCOc1ccccc1NC(=O)C(=O)Nc1ccc2nc3n(c(=O)c2c1)CCCCC3	18µM*	23µM*	-17%	/	/	/
CCc1cccc(CC)c1NC(=O)c1ccc(CSc2ccccc2)cc1	/	/	10%	/	/	/
COc1ccc(C(NC(=O)CNc2ccccc2C(=O)NC2CC2)C2CC2)cc1 (stereo not drawn)	/	/	-15%	/	/	/
O=C(NCC1CC1)C1CN(c2ccccc2)C(=O)N1 (stereo not drawn)	/	/	14%[176 µM]	/	/	/
Cc1ccccc1C(=O)NC1CCN(c2cc(-c3cccs3)[nH]n2)C1 (stereo not drawn)	/	/	24%	/	/	/
COc1ccc(CN2C(=O)c3ccccc3C2=O)cc1	-1%	22%	-15%	-1%	-11	4%
Cc1cc(-c2ccc(S(=O)(=O)Nc3ccccc3C)cc2)on1	4.6µM*	5.2µM*	?	/	/	/
Cn1cc(C(=O)N/N=C/C2=C(N3CCOCC3)C(=C\c3ccccc3)/CC2)ccc1=O	?	?	2%	-3%	26	1%
COc1ccc(C(=O)N2CCc3cc(OC)c(OC)cc3C2c2ccc(OC)c(OC)c2)cc1 (stereo not drawn)	?	?	1%	-24%	-51*	?
Cc1cc(C)c(C#N)c(SCCS(=O)(=O)c2ccc(C(C)(C)C)cc2)n1	21µM*	13µM*	24%	2%	-19	-22%
CCOC(=O)c1ccc(NC(=O)c2cccc(S(=O)(=O)N3c4ccccc4CC3C)c2)s1 (stereo not drawn)	6.5µM*	16µM*	-5%	?	18	?
Cc1cccc(COCC(Cc2ccccc2)N2CCN(C(=O)c3cccc(Cl)c3)CCC2=O)c1 (stereo not drawn)	18µM*	26µM*	?	-13%	-61*	-20%
